Reference: ChEMBL document CHEMBL3988442, “University of Dundee, Small-Polar-MMV Screening Library” (2021)
For part of these data: Measured potencies and affinities stand elsewhere.

Columns and labels:
Set-up in all cases: scale not given: direction of the effect not stated beside the values
[1] = target: Protein translocase subunit SecA (Escherichia coli (strain K12)) (UniProt P10408); experiment: Assay to Identify E. coli SecA ATPase Inhibitors; format: functional; conditions: 30 µM
[2] = target: T1, Ubiquitin-activating enzyme e1, putative (Leishmania donovani (strain BPK282A1)) (UniProt E9BSI1); experiment: Leishmania donovani Ubiquitin Activating Enzyme (LdE1); format: functional; conditions: 30 µM
T1 sequence (whole entry): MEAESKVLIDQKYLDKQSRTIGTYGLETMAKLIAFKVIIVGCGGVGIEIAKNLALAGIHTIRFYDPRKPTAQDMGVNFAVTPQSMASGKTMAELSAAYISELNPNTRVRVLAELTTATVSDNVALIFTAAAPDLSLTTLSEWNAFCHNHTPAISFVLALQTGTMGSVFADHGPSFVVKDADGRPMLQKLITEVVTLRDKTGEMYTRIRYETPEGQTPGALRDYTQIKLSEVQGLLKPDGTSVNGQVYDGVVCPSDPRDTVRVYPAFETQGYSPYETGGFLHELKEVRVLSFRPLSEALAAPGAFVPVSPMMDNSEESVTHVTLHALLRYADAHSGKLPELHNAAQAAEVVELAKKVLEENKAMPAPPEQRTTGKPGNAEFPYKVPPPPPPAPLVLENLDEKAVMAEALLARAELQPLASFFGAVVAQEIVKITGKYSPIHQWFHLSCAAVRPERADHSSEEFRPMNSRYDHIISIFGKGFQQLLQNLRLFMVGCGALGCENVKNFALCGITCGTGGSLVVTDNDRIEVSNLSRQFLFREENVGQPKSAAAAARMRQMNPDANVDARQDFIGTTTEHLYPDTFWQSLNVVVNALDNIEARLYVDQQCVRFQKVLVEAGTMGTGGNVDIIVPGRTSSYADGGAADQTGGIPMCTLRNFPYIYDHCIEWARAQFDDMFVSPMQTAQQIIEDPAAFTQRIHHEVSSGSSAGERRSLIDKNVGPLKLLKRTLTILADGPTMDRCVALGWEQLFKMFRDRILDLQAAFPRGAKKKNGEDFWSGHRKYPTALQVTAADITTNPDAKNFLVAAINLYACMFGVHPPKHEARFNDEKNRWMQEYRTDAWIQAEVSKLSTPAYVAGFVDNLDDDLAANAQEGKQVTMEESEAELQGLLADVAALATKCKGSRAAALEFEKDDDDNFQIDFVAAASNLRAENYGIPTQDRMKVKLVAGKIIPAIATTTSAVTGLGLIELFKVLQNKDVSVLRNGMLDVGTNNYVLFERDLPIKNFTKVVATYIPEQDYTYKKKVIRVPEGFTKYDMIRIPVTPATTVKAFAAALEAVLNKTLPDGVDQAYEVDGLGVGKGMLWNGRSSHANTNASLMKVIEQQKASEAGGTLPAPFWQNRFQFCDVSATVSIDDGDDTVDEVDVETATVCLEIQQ

[3] = target: Sialic acid-binding Ig-like lectin 9 (Homo sapiens) (UniProt Q9Y336); experiment: Hs-Siglec9 ALPHAscreen SOP 20170721; conditions: 10 µM
[4] = tested on: Trypanosoma cruzi; experiment: Trypanosoma cruzi phosphomannomutase and mannose-1-phosphate guanylyltransferase assay; format: functional; conditions: 10 µM
[5] = target: T2, Arginase-2, mitochondrial (Homo sapiens) (UniProt P78540); experiment: in vitro enzyme assay to detect the production of urea directly proportional to the activity of Arginase II; format: functional; conditions: 33.3 µM; also: in the data most compounds retested in dose-response had high values
T2 sequence (whole entry): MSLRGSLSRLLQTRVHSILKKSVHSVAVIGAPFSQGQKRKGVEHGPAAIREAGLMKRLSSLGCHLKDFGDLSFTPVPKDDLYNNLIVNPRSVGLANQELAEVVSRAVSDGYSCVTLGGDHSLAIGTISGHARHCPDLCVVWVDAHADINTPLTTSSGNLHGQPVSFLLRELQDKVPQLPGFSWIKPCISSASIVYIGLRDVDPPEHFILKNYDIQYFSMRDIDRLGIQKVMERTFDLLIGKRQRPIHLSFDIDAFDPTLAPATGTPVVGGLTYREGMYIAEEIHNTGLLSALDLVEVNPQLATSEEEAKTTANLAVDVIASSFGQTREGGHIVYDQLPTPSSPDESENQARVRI

[6] = target: T3, Proteasome subunit beta (Trypanosoma cruzi) (UniProt O96673); experiment: Trypanosoma cruzi proteasome chymotrypsin-like activity (TcProtChymo) assay.; also: in the data most compounds retested in dose-response had high values; format: functional; conditions: 9.37 µM
T3 sequence (whole entry): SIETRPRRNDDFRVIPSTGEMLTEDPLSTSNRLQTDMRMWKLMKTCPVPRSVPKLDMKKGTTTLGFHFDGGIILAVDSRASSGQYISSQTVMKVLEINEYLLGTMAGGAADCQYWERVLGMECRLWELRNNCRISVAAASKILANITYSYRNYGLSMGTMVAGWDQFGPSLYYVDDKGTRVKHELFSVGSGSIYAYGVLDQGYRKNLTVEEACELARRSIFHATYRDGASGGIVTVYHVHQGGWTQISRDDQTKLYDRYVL

[7] = species on record: Homo sapiens; experiment: To identify inhibition of the IFN signalling (Jak-Stat) pathway via expression of an eGFP reporter gene under the control of an IFN-stimulated response element (ISRE) containing MxA promoter.; format: functional; conditions: 30 µM
[8] = target: T4, Tyrosyl-tRNA synthetase, putative (Trypanosoma cruzi (strain CL Brener)) (UniProt Q4DSP6); experiment: Trypanosoma cruzi tyrosyl tRNA synthetase (TcYRS) _High Tyrosine SOP; format: functional; conditions: 30 µM; also: in the data most compounds retested in dose-response had high values
T4 sequence (whole entry): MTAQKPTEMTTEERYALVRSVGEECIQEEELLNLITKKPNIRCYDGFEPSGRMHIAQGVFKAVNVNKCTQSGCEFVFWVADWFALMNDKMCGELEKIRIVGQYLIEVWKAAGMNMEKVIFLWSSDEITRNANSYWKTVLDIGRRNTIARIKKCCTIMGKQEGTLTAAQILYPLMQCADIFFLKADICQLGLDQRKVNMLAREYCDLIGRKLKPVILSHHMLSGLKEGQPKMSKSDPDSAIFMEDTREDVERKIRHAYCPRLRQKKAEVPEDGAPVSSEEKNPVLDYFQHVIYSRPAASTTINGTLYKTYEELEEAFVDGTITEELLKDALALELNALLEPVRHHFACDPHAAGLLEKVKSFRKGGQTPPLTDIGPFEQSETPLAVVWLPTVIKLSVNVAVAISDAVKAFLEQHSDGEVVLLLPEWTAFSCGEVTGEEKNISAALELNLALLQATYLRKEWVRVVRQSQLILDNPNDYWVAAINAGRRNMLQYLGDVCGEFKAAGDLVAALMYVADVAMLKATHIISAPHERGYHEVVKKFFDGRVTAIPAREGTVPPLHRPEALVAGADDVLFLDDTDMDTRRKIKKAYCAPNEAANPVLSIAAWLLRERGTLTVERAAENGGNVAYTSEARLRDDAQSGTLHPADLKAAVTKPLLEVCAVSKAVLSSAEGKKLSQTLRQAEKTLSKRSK

[9] = target: T4, Tyrosyl-tRNA synthetase, putative (Trypanosoma cruzi (strain CL Brener)); experiment: Trypanosoma cruzi tyrosyl tRNA synthetase (TcYRS) SOP; format: functional; conditions: 30 µM
[10] = target: Chromo domain-containing protein 1 (Saccharomyces cerevisiae (strain ATCC 204508 / S288c) (Baker's yeast)) (UniProt P32657); experiment: ScCHD-1 Enzyme Inhibition Assay; format: functional; conditions: 30 µM; also: in the data most compounds retested in dose-response had high values
Sequence of Chromo domain-containing protein 1 (Saccharomyces cerevisiae (strain ATCC 204508 / S288c) (Baker's yeast)) (P32657 whole entry, the tested form may be a part): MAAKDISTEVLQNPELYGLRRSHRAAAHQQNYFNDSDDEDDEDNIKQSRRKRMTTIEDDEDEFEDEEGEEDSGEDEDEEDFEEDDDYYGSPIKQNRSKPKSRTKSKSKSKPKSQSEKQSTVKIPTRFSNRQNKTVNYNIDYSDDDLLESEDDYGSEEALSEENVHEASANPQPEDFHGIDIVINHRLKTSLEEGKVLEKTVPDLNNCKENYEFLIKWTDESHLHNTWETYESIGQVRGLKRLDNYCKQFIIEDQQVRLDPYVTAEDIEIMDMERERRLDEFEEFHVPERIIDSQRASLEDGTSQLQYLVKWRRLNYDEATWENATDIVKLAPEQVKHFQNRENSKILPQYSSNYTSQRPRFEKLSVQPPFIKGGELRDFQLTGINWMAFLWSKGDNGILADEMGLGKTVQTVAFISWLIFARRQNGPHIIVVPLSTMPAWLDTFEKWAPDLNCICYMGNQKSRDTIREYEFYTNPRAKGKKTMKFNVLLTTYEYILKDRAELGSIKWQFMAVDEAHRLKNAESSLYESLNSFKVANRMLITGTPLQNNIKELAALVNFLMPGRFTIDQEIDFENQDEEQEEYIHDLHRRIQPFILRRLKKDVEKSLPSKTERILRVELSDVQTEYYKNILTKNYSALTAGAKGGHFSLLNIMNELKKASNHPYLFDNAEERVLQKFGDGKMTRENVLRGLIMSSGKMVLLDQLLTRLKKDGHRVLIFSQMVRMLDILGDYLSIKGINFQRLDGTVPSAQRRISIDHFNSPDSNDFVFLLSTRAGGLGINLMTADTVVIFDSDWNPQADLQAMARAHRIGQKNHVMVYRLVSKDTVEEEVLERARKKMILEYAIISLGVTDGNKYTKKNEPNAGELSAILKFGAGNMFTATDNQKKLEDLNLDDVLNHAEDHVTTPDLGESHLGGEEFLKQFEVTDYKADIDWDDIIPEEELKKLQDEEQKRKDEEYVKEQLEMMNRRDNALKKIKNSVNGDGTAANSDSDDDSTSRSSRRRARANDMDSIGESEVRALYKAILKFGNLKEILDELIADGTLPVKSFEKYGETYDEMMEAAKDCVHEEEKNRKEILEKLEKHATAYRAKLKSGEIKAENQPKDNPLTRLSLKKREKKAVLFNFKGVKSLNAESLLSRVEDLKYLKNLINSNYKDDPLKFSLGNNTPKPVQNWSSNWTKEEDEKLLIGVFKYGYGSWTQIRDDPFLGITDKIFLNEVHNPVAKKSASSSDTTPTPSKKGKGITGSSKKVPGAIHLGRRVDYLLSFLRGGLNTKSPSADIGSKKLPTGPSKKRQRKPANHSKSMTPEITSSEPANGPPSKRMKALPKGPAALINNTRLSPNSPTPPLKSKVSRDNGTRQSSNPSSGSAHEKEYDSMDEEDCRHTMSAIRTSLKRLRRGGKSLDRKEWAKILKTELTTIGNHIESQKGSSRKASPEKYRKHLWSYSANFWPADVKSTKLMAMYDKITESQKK

Sequence of Protein translocase subunit SecA (Escherichia coli (strain K12)) (P10408 whole entry): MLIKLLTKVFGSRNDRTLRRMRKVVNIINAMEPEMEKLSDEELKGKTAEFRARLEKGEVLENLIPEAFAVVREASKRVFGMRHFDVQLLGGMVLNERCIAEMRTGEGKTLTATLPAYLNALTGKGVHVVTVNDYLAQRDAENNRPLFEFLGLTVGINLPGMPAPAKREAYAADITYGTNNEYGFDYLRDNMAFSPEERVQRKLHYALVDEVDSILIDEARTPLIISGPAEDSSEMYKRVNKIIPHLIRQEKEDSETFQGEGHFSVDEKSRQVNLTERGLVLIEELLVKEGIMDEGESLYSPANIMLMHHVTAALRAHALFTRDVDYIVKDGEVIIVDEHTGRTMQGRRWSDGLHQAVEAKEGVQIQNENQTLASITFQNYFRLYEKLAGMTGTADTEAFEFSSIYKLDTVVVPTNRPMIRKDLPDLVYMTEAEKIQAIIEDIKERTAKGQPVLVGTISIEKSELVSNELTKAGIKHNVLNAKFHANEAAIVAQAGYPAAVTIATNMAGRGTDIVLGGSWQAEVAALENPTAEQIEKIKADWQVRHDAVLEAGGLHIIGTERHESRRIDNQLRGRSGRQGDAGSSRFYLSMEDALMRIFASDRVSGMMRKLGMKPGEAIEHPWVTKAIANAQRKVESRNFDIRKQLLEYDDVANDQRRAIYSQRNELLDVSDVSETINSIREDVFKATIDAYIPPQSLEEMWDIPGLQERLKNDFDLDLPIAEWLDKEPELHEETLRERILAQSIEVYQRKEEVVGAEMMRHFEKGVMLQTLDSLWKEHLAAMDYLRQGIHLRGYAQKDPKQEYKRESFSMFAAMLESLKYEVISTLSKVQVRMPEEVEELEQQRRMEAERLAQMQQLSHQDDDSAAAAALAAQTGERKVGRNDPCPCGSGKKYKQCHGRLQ
Sequence of Sialic acid-binding Ig-like lectin 9 (Homo sapiens) (Q9Y336 whole entry): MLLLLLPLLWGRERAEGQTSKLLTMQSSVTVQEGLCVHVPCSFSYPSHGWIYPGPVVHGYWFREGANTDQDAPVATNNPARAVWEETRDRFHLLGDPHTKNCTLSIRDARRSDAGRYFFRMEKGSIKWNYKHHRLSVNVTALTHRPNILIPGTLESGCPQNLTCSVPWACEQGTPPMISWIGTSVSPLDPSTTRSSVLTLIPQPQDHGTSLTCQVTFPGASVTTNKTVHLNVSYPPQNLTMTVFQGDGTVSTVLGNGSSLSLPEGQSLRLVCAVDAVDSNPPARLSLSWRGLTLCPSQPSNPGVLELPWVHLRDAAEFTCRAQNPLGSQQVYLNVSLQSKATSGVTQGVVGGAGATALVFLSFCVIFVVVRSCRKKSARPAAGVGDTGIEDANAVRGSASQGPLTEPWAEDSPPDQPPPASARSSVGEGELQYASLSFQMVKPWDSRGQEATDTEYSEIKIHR

SMILES	Percent Effect [1] [%]	Percent Effect [2] [%]	Percent Effect [3] [%]	Percent Effect [4] [%]	Percent Effect [5] [%]	Percent Effect [6] [%]	Percent Effect [7] [%]	Percent Effect [8] [%]	Percent Effect [9] [%]	Percent Effect [10] [%]
O=S(=O)(c1ccccc1)N1CCCCC1c1cc[nH]n1 (stereo not given)	-1.23	9.33	-5.11	-6.71	-1.77	13.5	19.2	-3.17	0	-28
CCOc1ccc(Cl)c(C(=O)NCc2ccc(C(=O)NC)cc2)n1	-5.52	15.4	-5.92	4.79	4.92	8.62	9.74	5.26	20.5	0.666
CC1CCCCN1C(=O)CN1CCN(c2ccc3nncn3n2)CC1 (stereo not given)	-3.43	15.4	1.72	7.42	-0.82	11.3	6.75	6.22	13.2	-7.79
CCN(Cc1cccc2c1OCO2)C(=O)Nc1ccncc1	-0.455	-2.6	12.1	-2.8	-2.25	2.81	34.4	0.98	0	5.59
Cc1cnn(CC2CCN(CC(O)COc3ccc(F)cc3)CC2)c1 (stereo not given)	-5.77	2.6	-3.53	-1.87	-5.94	4.21	9.11	0.98	0	-2.59
Cc1cnc(CN(C)C2CCN(Cc3nc4ccccc4n3C)C2)o1 (stereo not given)	-2.3	16	-6.81	3.21	-4.43	22.6	-0.979	14.2	17.9	-12.5
O=C1CC2(CCCCN2C(=O)c2ccsc2)CN1CC1CC1 (stereo not given)	-4.46	11.7	1.96	2.44	4.57	0.429	-8.36	8.7	15	-4.62
Cc1cc(-c2ccc(C(=O)O)cc2)nc(C2CCCN(C(C)C)C2)n1 (stereo not given)	-0.51	12	1.15	1.77	0.885	6.08	4.86	6.35	17.5	-24.7
Cn1cccc1-c1cc(C(=O)N2CC(c3cccnc3)C2)[nH]n1	-12.9	2.7	4.47	-2.81	1.05	5.65	32.9	-1.6	0	0.144
COc1ccc(C(C)NC(=O)NCCCn2cncn2)cc1F (stereo not given)	-2.93	16	2.65	-0.602	1.77	8.57	-15.1	6.84	17.9	-9.21
Cc1ccc(-c2nc(CN3CCCC3Cn3cc(C)cn3)no2)cc1 (stereo not given)	-2.04	5.33	2.03	4.02	-8.43	22.6	12.1	1.58	10.3	-12
O=C(NCc1cc[nH]n1)N(CCCO)C1CCc2ccccc21 (stereo not given)	-1.28	8	-0.45	0	-1.77	2.29	1.81	3.68	2.56	-7.56
Cc1nn(-c2ccccc2)cc1C(=O)N1CCCN2CCCC2C1 (stereo not given)	-4.61	10.7	5.72	-0.201	0.887	7.21	3.25	7.89	12.8	-14.7
CCc1nc(CN(C)C2CCN(CCS(C)(=O)=O)C2)no1 (stereo not given)	-1.27	18.7	-4.89	0	-1.77	16.9	4.92	5.79	17.9	-5.25
CCn1cnnc1CNC(=O)N1CCOCC1	-3.29	0	6.4	-3.41	2.66	2.97	-3.83	2.63	0	-2.64
CN1CC(=O)N(c2ccccc2)CC12CCN(CC1CC1)C2 (stereo not given)	-2.12	-1.3	-3.04	-6.13	1.22	10.5	-3.51	-0.526	0	-0.704
Cc1ccc(-c2nc(CN3CCc4c(ncn4C)C3)cs2)o1	-4.38	2.56	-16.5	11.9	-6.56	24.3	2.62	11	18.1	37.3
CC(C)(O)CN1CCN(C(=O)c2cc(Cl)cc3cccnc23)CC1	-3.15	-5.13	5.39	2.54	6.15	9.13	-3.27	2.39	1.21	-5.6
CCc1nc(C2CCCN2CCCS(=O)(=O)c2ccccc2)no1 (stereo not given)	-2.94	15.4	-14.9	2.16	0.41	13.1	6.1	4.31	22.9	-3.94
COc1ncc(C2(O)CCN(Cc3c(F)cccc3F)CC2)c(OC)n1	-3.32	9.33	-4.97	1.97	-4.87	13.3	15.3	2.12	0	-21.1
O=C(COCc1ccccc1)N1CCC(OCc2cccnc2)CC1	-7.79	2.7	2.89	-4.95	-0.35	9.42	35.8	5.85	12.2	-2.8
